SNCA expr inhib: Primary qHTS assay for inhibitors of alpha-synuclein gene (SNCA) expression; AID 1671194, 2021; HEK-293 SNCA-luciferase knock-in, luminescence, 24 h; 140,000 compounds, 0.17% hits; Potency, µM (series often up to 57.2 µM), for the others: top-dose activity change, negative = inhibition, actives largely listed as inhibitors;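 note: potency is the fitted concentration of half-maximal effect; plate controls were DMSO cells for no effect and cell-free wells for full effect; nearly all actives have a fitted effect of over 45% in size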
HEK293 viab: GF-AFC viability counterscreen for inhibitors of alpha-synuclein gene (SNCA) expression; Potency, µM (doses to about 57.1 µM), without a hit: top-dose activity change, negative = cytotoxicity, most hits filed as cytotoxic; HEK-293-SNCA-luc viability, GF-AFC fluorescence, 24 h; 150,000 compounds, 0.12% hits; AID 1671193, 2021;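 note: potency is the fitted concentration of half-maximal effect; 0% = DMSO-treated cells and -100% = medium-only wells without cells; nearly all actives have a fitted effect of over 30% in size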
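HEK-293-SNCA-luc cells (1500/well) plated 24 h, then exposed 24 h to a dilution series; GF-AFC added 30 min at 37C, fluorescence 405/540 nm; normalised to medium-only and DMSO wells, Hill fit.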
KDM5B inhibitor: Primary screen for KDM5B Histone Demethylases FDH-coupled qHTS; Potency, µM (series often up to 57.7 µM), actives largely listed as inhibitors; 220,000 compounds, 2.6% hits; Lysine-specific demethylase 5B (Homo sapiens), Q9UGL1; KDM5B demethylase, FDH-coupled NADH fluorescence (FDH is formaldehyde dehydrogenase); note: potency is the fitted concentration of half-maximal effect; 0% is about no effect; nearly all actives have a fitted effect of over 70% in size
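Coupled FDH/NAD⁺ fluorescence readout. KDM5BΔAP 200 nM final; compound titration, 10 min RT preincubation; substrate mix 12.5 µM H3K4me3, 25 µM 2-OG, 50 µM Fe(II), 100 µM ascorbate, 0.25 mM NAD⁺, 0.25 U/mL FDH; ΔRFU over 30 min.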
IP6K1 inh: Primary qHTS assay for small molecule inhibitors of Inositol hexaphosphate kinase 1 (IP6K1); activity change, % (series mostly up to about 58 µM); 140,000 compounds, 0.81% hits; Inositol hexakisphosphate kinase 1 (Homo sapiens), Q92551; IP6K1 kinase, ADP-Glo luminescence, 2 h; active compounds read low; in the data active = activity change below about -25%; note: % is set by controls: 0 for no effect and ±100 for the full control effect
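ADP-Glo luminescence measures ADP made by human IP6K1 during a 2 h RT reaction with ATP/IP6 (mix at 1.3 mM/130 uM); top library doses 57.5 and 19.1 uM final.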
Starred values were filed as active, the others as inactive; [ ] = dose if it differs, or a comment. Rows were chosen to be rich in hits. Some 2.9% of all compounds tested hit in one or more screens of this group. Unless noted, calls come from the whole dose curve; as a rule, active = well fitted curve in the direction sought with a large enough effect; inconclusive = small, poorly fitted or top-dose-only effect, or another doubt; inactive = no such curve, though single readings can be large; an effect the other way counts as inactive or inconclusive.

What do the screens show for `Cc1ccc(-c2ccc3nnc(CNC(=O)c4ccc[nH]4)n3n2)cc1C`?
SNCA expr inhib: 32.6%; HEK293 viab: -8.2%; KDM5B inhibitor: inactive; IP6K1 inh: -8.8

How did O=C(NCc1c[nH]c2ncccc12)c1cccc2[nH]ccc12 do in these assays?
SNCA expr inhib: -24.1%[87.6 µM]; HEK293 viab: 5.5%[87.6 µM]; KDM5B inhibitor: 35.5µM*; IP6K1 inh: -5.4

Results for O=C1Nc2ccc(-c3cccc(C(F)(F)F)c3)cc2C(=O)N2C[C@H](O)C[C@@H]12 ?
SNCA expr inhib: -9.4%[87.6 µM]; HEK293 viab: 5.3%[87.6 µM]; KDM5B inhibitor: inconclusive; IP6K1 inh: -10.2

What do the screens show for `O=C(c1ccc(-c2ncc3cnc(-c4cccc(F)c4)cn23)cc1)N1CCc2cccnc21`?
SNCA expr inhib: 28.2µM*; HEK293 viab: 25.1µM*; KDM5B inhibitor: inconclusive; IP6K1 inh: -17.4

What do the screens show for `COc1cccc(-c2cc3c(=O)n(CC(O)c4cccc(C#N)c4)ccn3n2)c1` (centres undefined)?
SNCA expr inhib: 80.4%; HEK293 viab: -12.6%; KDM5B inhibitor: 22.4µM*; IP6K1 inh: -7.8

What do the screens show for `CN1CCN(c2cc(N3CCCC(CN4CCCCC4)C3)nc(N)n2)CC1` (centres undefined)?
SNCA expr inhib: 1.0%; HEK293 viab: -24.2%; KDM5B inhibitor: inactive; IP6K1 inh: 0.0

Results for COc1ccc(CC(=O)NC2CCN(c3nnc4cccc(C)n34)CC2)cc1 ?
SNCA expr inhib: 9.4%; HEK293 viab: -12.2%; KDM5B inhibitor: 28.2µM*; IP6K1 inh: 17.7

How did CC(=O)N/C(=C/c1ccccc1)C(=O)OC(C(N)=O)c1ccccc1 (centres undefined) do in these assays?
KDM5B inhibitor: inactive

How did C[S+](=O)([O-])NCc1nnc2n1C(C(=O)NCc1ccccc1)CC2 (centres undefined) do in these assays?
SNCA expr inhib: -3.3%[87.6 µM]; HEK293 viab: 0.1%[12.5 µM]; IP6K1 inh: 11.4

Results for O=C(CC[C@@H]1CNC(=O)[C@@H]2C[C@H](NCc3ccccn3)CN12)NCc1ccccc1 ?
SNCA expr inhib: -14.8%[87.6 µM]; HEK293 viab: -12.3%[87.6 µM]; KDM5B inhibitor: 25.1µM*; IP6K1 inh: -7.4

What do the screens show for `O=C1c2cc(N3CCOCC3)nc(-c3cccc(CO)c3)c2CN1c1ccccc1`?
SNCA expr inhib: 26.7%[87.6 µM]; HEK293 viab: -12.1%[87.6 µM]; KDM5B inhibitor: 35.5µM*; IP6K1 inh: 11.6

Results for CCOc1ccccc1C1C(C#N)=C(N)OC2=C1S(=O)(=O)N(CC)c1ccccc12 (centres undefined) ?
KDM5B inhibitor: inactive

Results for CSCCNC(=O)c1cc(Br)cn2ccnc12 ?
SNCA expr inhib: 76.1%[87.6 µM]; HEK293 viab: 1.4%[87.6 µM]; KDM5B inhibitor: 35.5µM*; IP6K1 inh: -3.8

What do the screens show for `O=C(c1cc(-c2ccc(O)cc2)n[nH]1)N1CCCC(CCc2ccc(F)cc2)C1` (centres undefined)?
SNCA expr inhib: inconclusive; HEK293 viab: -22.3%; KDM5B inhibitor: inactive; IP6K1 inh: 5.3

How did COc1ccc(S(=O)(=O)N2CC[C@@H](CC(=O)O)[C@@H](CC3=NCCc4cc(OC)c(OC)cc43)C2)cc1 do in these assays?
SNCA expr inhib: 0.8%; HEK293 viab: 16.5%; KDM5B inhibitor: inactive; IP6K1 inh: -0.5

What do the screens show for `Cc1ccc(CCNC(=O)c2cc3n(n2)CC(c2ccc4c(c2)OCO4)OC3)cc1` (centres undefined)?
SNCA expr inhib: -14.1%; HEK293 viab: 3.7%; KDM5B inhibitor: 25.1µM*; IP6K1 inh: 21.4

Results for Cc1cc(=O)oc2cc(OCC(=O)NC3CCCc4c3[nH]c3ccccc43)ccc12 (centres undefined) ?
SNCA expr inhib: inconclusive; HEK293 viab: inconclusive; KDM5B inhibitor: 15.8µM*; IP6K1 inh: 3.9

How did Cc1cccc(NC(=O)CC2CC3CCC2C3)c1 (centres undefined) do in these assays?
KDM5B inhibitor: inactive

Results for COC(=O)Cc1c(C)c2ccc(O)cc2oc1=O ?
KDM5B inhibitor: inactive
